The list is not random: actives were taken first. Their share in the collection is about 2.4%.
D2 PAM-1 = HTS Assay for Positive Allosteric Modulators of the Human D2 Dopamine Receptor: Primary Screen for Potentiators. hit rate 0.34% among 340,000. potentiation, % at 10 µM. HEK293 T-REx D2, calcium flux, EC20 dopamine potentiation. D(2) dopamine receptor (Homo sapiens), P14416;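 active = potentiation over 3 SD above the plate norm, cut at about 30% in these data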
Target sequence (P14416 whole entry, looked up): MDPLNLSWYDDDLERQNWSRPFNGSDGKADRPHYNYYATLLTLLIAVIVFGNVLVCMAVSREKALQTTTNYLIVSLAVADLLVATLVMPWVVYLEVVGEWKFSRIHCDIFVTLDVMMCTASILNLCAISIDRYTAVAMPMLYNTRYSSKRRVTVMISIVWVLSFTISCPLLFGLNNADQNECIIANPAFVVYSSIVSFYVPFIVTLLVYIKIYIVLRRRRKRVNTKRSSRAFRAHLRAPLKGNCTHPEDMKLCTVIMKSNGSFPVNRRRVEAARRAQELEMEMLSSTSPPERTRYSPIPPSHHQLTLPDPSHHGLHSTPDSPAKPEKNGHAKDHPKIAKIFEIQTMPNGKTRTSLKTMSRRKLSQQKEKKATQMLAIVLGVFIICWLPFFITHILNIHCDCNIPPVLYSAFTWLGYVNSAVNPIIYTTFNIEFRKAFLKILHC
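Primary screen. Calcium kinetics in induced HEK293 T-REx D2 cells: compound pre-addition 180 s, EC20 dopamine, 180 s more.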
D2 PAM-2 = Beta-Arrestin HTS for Positive Allosteric Modulators of the Human D2 Dopamine Receptor: Potentiators. hit rate 0.23% among 360,000. DiscoveRx D2 beta-arrestin cells, luminescence, 90 min; 100% = 57 uM dopamine signal. potentiation, % (test concentration not listed); in the data active = potentiation above about 50%
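PathHunter beta-arrestin assay in DiscoveRx D2 cells. Compounds were added with an EC20 of dopamine (50 nM final) for 90 min at 37 deg C. Luminescence was read 1 h after detection reagent, with 57 uM dopamine as the EC100 control.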
D2 ag-1 = Beta-Arrestin HTS for Positive Allosteric Modulators of the Human D2 Dopamine Receptor: Agonists; D(2) dopamine receptor (Homo sapiens), P14416; hit rate 0.084% among 360,000; DiscoveRx PathHunter D2 beta-arrestin, luminescence, 90 min; 100% = 57 uM dopamine signal; activation, % (no concentration beside the values); in the data active = activation above about 40%
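Agonist mode: compounds alone added to overnight-plated D2 PathHunter cells for 90 min at 37 C, with 57 uM final dopamine (EC100) defining full response. Beta-arrestin recruitment detected by chemiluminescent reagent, read after 1 h at ambient temperature.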
D2 antagonist = HTS Assay for Allosteric Antagonists of the Human D2 Dopamine Receptor: Primary Screen for Antagonists | HEK293 TREx D2 cells, calcium flux, dopamine EC80 | AID 485344, 2010 | inhibition, % at 10 µM | hit rate 2% among 340,000; in the data active = inhibition above about 30%; inactive = below that, where a call was filed
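Calcium flux kinetic readout in an inducible HEK293 TREx D2 line plated overnight at 30 C. After 180 s compound exposure, an EC80 dopamine challenge follows with another 180 s kinetic read to detect antagonism.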
D2 ag-2 = HTS Assay for Allosteric Agonists of the Human D2 Dopamine Receptor: Primary Screen for Agonists | D(2) dopamine receptor (Homo sapiens), P14416 | HEK293 T-REx D2 cells, calcium flux agonist mode | activation, % at 2 µM | hit rate 0.53% among 340,000;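 active = activation over 3 SD above normal in the single-dose calcium agonist read, cut at about 30% in these data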
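Agonism scored from kinetic calcium signal (1 read/sec, 180 s) following compound pin transfer, after a 10 s baseline. Cells: HEK293 Trex line expressing inducible D2 receptor coupled to calcium, dye-loaded after overnight culture at 30 C.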
A number is an active result; ! = not confirmed by another sample.

For Cc1cccc(CCn2c(=O)c3ccccc3n(Cc3ccccc3C)c2=O)c1 the results were D2 PAM-1 inactive and D2 ag-2 inactive.
`COc1ccc(CCN2CC(C(=O)NCCc3cccnc3)CCC2=O)cc1` (stereo not drawn) gave D2 PAM-1 inactive, D2 PAM-2 inactive, D2 ag-1 inactive, D2 antagonist 32 and D2 ag-2 inactive.
COc1ccc2c(c1)c1c(c(=O)n(Cc3ccccc3)c(=O)n1CC(=O)NCc1ccc(C)cc1)n2C was read as D2 PAM-1 inactive and D2 ag-2 inactive.
O=C(O)COc1ccc2occ(C(=O)c3ccccc3)c2c1 was read as D2 PAM-1 inactive, D2 PAM-2 inactive, D2 ag-1 inactive, D2 antagonist 37.5 and D2 ag-2 inactive.
`CCc1ccc(N=C2NC(=O)/C(=C/c3cc(OC)c(OC)c(OC)c3)S2)cc1` gave D2 PAM-1 inactive, D2 PAM-2 inactive, D2 ag-1 inactive, D2 antagonist inactive and D2 ag-2 inactive.
For Cc1c(Br)c([N+](=O)[O-])nn1CC(=O)N1CCCc2ccccc21 the results were D2 PAM-1 34, D2 PAM-2 inactive, D2 ag-1 inactive, D2 antagonist inactive and D2 ag-2 inactive.
`CCOC(=O)c1c(NC(=O)OC)sc(C(=O)N(C)C)c1C` gave D2 PAM-1 inactive, D2 PAM-2 inactive, D2 ag-1 inactive, D2 antagonist 69.4 and D2 ag-2 inactive.
CC(O)(c1cccc(F)c1)c1nc(-c2cnc3ccccc3c2)cs1 (stereo not drawn) was read as D2 PAM-2 65 and D2 ag-1 148.
`C=CCN1C(c2ccc(Br)cc2)=CS/C1=C(\C#N)c1nnc(N2CCOCC2)n1-c1ccccc1` gave D2 PAM-2 inactive and D2 ag-1 inactive.
N/C(Cc1ccccc1)=N\OC(=O)c1cccc2ccccc12 was read as D2 PAM-1 inactive, D2 PAM-2 inconclusive, D2 ag-1 inactive, D2 antagonist inactive and D2 ag-2 37.0.
O=C(NC1CCN(Cc2ccccc2)CC1)c1cccc(S(=O)(=O)Nc2ccc(Br)cc2)c1 was read as D2 PAM-1 inactive, D2 PAM-2 inactive, D2 ag-1 inactive, D2 antagonist 34 and D2 ag-2 inactive.
CCOc1ccc(N2CC(NC(=O)c3cc4ccccc4o3)CC2=O)cc1 (stereo not drawn) was read as D2 PAM-1 inactive and D2 ag-2 inactive.
For COc1ccc(Cl)cc1C(=O)NCC(c1ccco1)N1CCCC1 (stereo not drawn) the results were D2 PAM-1 inactive, D2 PAM-2 inactive, D2 ag-1 inactive, D2 antagonist inactive and D2 ag-2 inactive.
`O=C(Nc1ccccc1)c1ccc(-c2ccccc2Cl)o1` gave D2 PAM-1 inactive, D2 PAM-2 inactive, D2 ag-1 inactive, D2 antagonist inactive and D2 ag-2 inactive.
Fc1ccc(C2Nc3cccc4cccc(c34)N2)cc1 was read as D2 PAM-1 inactive, D2 PAM-2 inactive, D2 ag-1 inactive, D2 antagonist inactive and D2 ag-2 inactive.
For Cc1cccc(/C(N)=N/OC(=O)c2cccs2)c1 the results were D2 PAM-2 111.9 and D2 ag-1 inconclusive.
Cc1ccc(Cl)cc1NC(=O)CN1C(=O)CSc2ccc(S(=O)(=O)N3CCCC3)cc21 was read as D2 ag-2 inactive.
`COc1cccc(OC)c1C(=O)OCC(=O)N1CC(C)CC(C)C1` (stereo not drawn) gave D2 PAM-1 inactive, D2 PAM-2 inactive, D2 ag-1 inactive, D2 antagonist 32.0 and D2 ag-2 inactive.
For C[C@H](CO)N1C[C@H](C)[C@@H](CN(C)S(=O)(=O)c2ccc(F)cc2)OCc2cn(nn2)CCCC1=O the results were D2 PAM-2 inactive and D2 ag-1 inactive.
`CCc1cccc(N2C(=O)CSC23C(=O)N(Cc2ccccc2F)c2ccccc23)c1` (stereo not drawn) gave D2 PAM-1 inactive and D2 ag-2 inactive.
For NC[C@H]1O[C@H](O[C@H]2[C@H](O)[C@@H](O[C@H]3O[C@H](CO)[C@@H](O)[C@H](N)[C@H]3O)[C@H](N)C[C@@H]2N)[C@H](N)C[C@@H]1O the results were D2 PAM-1 inactive, D2 PAM-2 inactive, D2 ag-1 inactive, D2 antagonist 37 and D2 ag-2 inactive.
`COc1cc(CCC(=O)OCC(=O)Nc2ccc(C(N)=O)cc2)cc(OC)c1OC` gave D2 PAM-1 inactive, D2 PAM-2 inactive, D2 ag-1 inactive, D2 antagonist 39 and D2 ag-2 inactive.
CCc1nnc(NC(=O)c2ccc(COc3ccc(C)cc3)o2)s1 was read as D2 PAM-1 inactive, D2 PAM-2 inactive, D2 ag-1 inactive, D2 antagonist 30 and D2 ag-2 inactive.
For COc1ccc(Cl)cc1NC(=O)c1cc(S(=O)(=O)N2CCCC2)cn1C the results were D2 PAM-1 inactive, D2 PAM-2 inactive, D2 ag-1 inactive, D2 antagonist inactive and D2 ag-2 inactive.
Screening CN1C(=O)/C(=C/c2cc(C(C)(C)C)c(O)c(C(C)(C)C)c2)NC1=S returned D2 PAM-1 inactive, D2 PAM-2 52.1, D2 ag-1 inconclusive, D2 antagonist inactive and D2 ag-2 inactive.
Screening COc1ccc(OC)c(CCNC(=O)Cn2ccc3cc(S(=O)(=O)N4CCCC4)ccc32)c1 returned D2 PAM-1 inactive, D2 PAM-2 inactive, D2 ag-1 inactive, D2 antagonist inactive and D2 ag-2 inactive.
Screening CC(C)(C)NC(=O)CN(Cc1ccc2c(c1)OCO2)C(=O)CCC(=O)Nc1nccs1 returned D2 PAM-1 inactive, D2 PAM-2 inactive, D2 ag-1 inactive, D2 antagonist inactive and D2 ag-2 inactive.
For CC1CCN(Cc2c(C(=O)N/N=C/c3cc(Cl)ccc3O)nnn2-c2nonc2N)CC1 the results were D2 PAM-1 30, D2 PAM-2 inactive, D2 ag-1 inactive, D2 antagonist inactive and D2 ag-2 inactive.
`COc1ccc(NC(=O)CCCNC(=O)c2ccc(Cl)cc2)c(OC)c1` gave D2 PAM-1 inactive, D2 PAM-2 inactive, D2 ag-1 inactive, D2 antagonist 30 and D2 ag-2 inactive.
For COc1ccc(C(=O)NC2CCN(S(=O)(=O)c3ccccc3F)CC2)cc1 the results were D2 PAM-1 inactive, D2 PAM-2 inactive, D2 ag-1 inactive, D2 antagonist 33 and D2 ag-2 inactive.
Screening CCCCCCC(=O)Nc1cc2nc3c(nc2cc1C)c(=O)n(C)c(=O)n3C returned D2 PAM-1 inactive and D2 ag-2 inactive.

High-throughput results: PubChem, National Center for Advancing Translational Sciences (NCATS)
